Compounds without any hit were thinned out: in the full panel of roughly 79,000, 15% have a hit. Activity calls are given as the source filed them. No stated cut-off is given here; in the data, active means growth inhibition above about 70%; inactive means the rest.
Columns and labels:
[1] = NCI Yeast Anticancer Drug Screen. Data for the rad52 strain (AID 147);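 further: 0% = growth of vehicle-treated control cultures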; conditions: S. cerevisiae rad52 mutant growth inhibition, hits give high values
Outline: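 Yeast strain carrying a DNA damage repair alteration was exposed to test compounds. Growth inhibition was measured relative to vehicle-treated controls.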

[2] = NCI Yeast Anticancer Drug Screen. Data for the rad50EPP+ strain (AID 151);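 further: 0% = growth of vehicle-treated control cultures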; conditions: S. cerevisiae rad50 mutant strain, hits give high values
Outline: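 Yeast strain carrying rad50 alteration (rad50EPP+) exposed to compounds; growth inhibition measured relative to vehicle-treated controls.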

[3] = NCI Yeast Anticancer Drug Screen. Data for the mgt1 strain (AID 153); conditions: S. cerevisiae mgt1 mutant growth inhibition, hits give high values
Outline: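 Yeast mgt1 strain (DNA repair/cell-cycle alteration panel) exposed to compounds; growth inhibition measured relative to vehicle-treated controls.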

[4] = NCI Yeast Anticancer Drug Screen. Data for the rad50 strain (AID 155);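 further: 0% = growth of vehicle-only cultures of the same strain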; conditions: S. cerevisiae rad50 strain growth inhibition, hits give high values
Outline: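 Compounds were tested on a yeast strain with an engineered DNA damage repair alteration; the reported value is growth inhibition normalised to vehicle treatment.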

[5] = NCI Yeast Anticancer Drug Screen. Data for the mec2-1 strain (AID 157); conditions: S. cerevisiae mec2-1 strain, hits give high values
Outline: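 mec2-1 yeast strain, carrying an alteration in DNA damage repair or cell cycle control, was exposed to compounds; growth inhibition was measured relative to vehicle-treated controls.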

[6] = NCI Yeast Anticancer Drug Screen. Data for the rad14 strain (AID 159);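 further: 0% = growth of vehicle-treated control cultures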; conditions: S. cerevisiae rad14 strain growth inhibition, hits give high values
Outline: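 Compound-treated yeast with a defined DNA-repair lesion; growth inhibition normalised to vehicle-treated cultures.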

[7] = NCI Yeast Anticancer Drug Screen. Data for the sgs1 mgt1 strain (AID 161);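 further: 0% = growth of cultures given vehicle only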; conditions: S. cerevisiae sgs1 mgt1 strain, hits give high values
Outline: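 Yeast cells carrying a defined DNA-repair defect were exposed to test compounds. Growth inhibition was measured relative to vehicle-treated controls.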

[8] = NCI Yeast Anticancer Drug Screen. Data for the CLN2oe strain (AID 163);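 further: 0% = growth of vehicle-only control cultures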; conditions: S. cerevisiae CLN2oe strain, hits give high values
Outline: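 Yeast cells carrying a defined cell-cycle control alteration were exposed to test compounds. Growth inhibition was scored against vehicle-treated control cultures.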

[9] = NCI Yeast Anticancer Drug Screen. Data for the cln2 rad14 strain (AID 165);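 further: 0% = growth equal to vehicle treated cultures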; conditions: S. cerevisiae cln2 rad14 strain, hits give high values
Outline: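 Yeast carrying cln2 and rad14 alterations (cell cycle control and DNA damage repair) were exposed to compounds. Growth inhibition was measured against vehicle-treated controls.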

[10] = NCI Yeast Anticancer Drug Screen. Data for the bub3 strain (AID 167); conditions: S. cerevisiae bub3 mutant strain, hits give high values
Outline: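 Growth of a checkpoint-deficient yeast mutant is measured after compound exposure. Values represent inhibition relative to vehicle.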

[11] = NCI Yeast Anticancer Drug Screen. Data for the wt2 strain (AID 169);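 further: 0% = growth of vehicle-treated yeast cultures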; conditions: S. cerevisiae wt2 strain growth inhibition, hits give high values
Outline: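 Yeast cells were exposed to test compounds, and growth inhibition was measured relative to vehicle-treated controls.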

[12] = NCI Yeast Anticancer Drug Screen. Data for the mlh1 strain (AID 171);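 further: 0% = growth of vehicle-treated control cultures of the same strain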; conditions: S. cerevisiae mlh1 strain growth inhibition, hits give high values
Outline: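 Yeast carrying a defined genetic alteration in DNA damage repair or cell cycle control were exposed to test compounds. Growth inhibition was measured relative to vehicle-treated controls.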

[13] = NCI Yeast Anticancer Drug Screen. Data for the sgs1 strain (AID 173);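 further: 0% = growth of vehicle-only control cultures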; conditions: S. cerevisiae sgs1 mutant, hits give high values
Outline: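 Yeast mutant strains carrying defined defects in DNA damage repair or cell cycle control were exposed to test compounds. Growth inhibition was scored against vehicle-treated controls.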

[14] = NCI Yeast Anticancer Drug Screen. Data for the mlh1 rad18 strain (AID 175); conditions: S. cerevisiae mlh1 rad18 strain growth inhibition, hits give high values
Outline: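 Growth inhibition of the yeast strain was measured after compound exposure and expressed relative to vehicle-treated controls. The strain carries defined defects in DNA damage repair.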

[15] = NCI Yeast Anticancer Drug Screen. Data for the rad18 strain (AID 177); conditions: S. cerevisiae rad18 mutant growth inhibition, hits give high values
Outline: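 Yeast carrying a defined DNA damage repair alteration were exposed to compounds. Growth inhibition was expressed relative to vehicle-treated controls.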

[16] = NCI Yeast Anticancer Drug Screen. Data for the wt1 strain (AID 149);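 further: 0% = growth of vehicle-treated wt1 cultures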; conditions: S. cerevisiae wt1 strain (SPY 50644) growth inhibition, hits give high values
Outline: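 Readout: yeast growth inhibition, normalised to vehicle controls, in the wt1 strain exposed to test compounds.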

[17] = at 5.0 µM (retest, dose inferred, filed as 0.5)
[18] = at 50.0 µM (retest, dose inferred, filed as 5.0)

Measured: growth inhibition

CN(Cc1cnc2nc(N)nc(N)c2n1)c1ccc(C(=O)NC(CCC(=O)O)C(=O)O)c2ccccc12 (configuration not stated)
active: [1]; at 33.0 µM 90% | [1]; at 100.0 µM 93% | [2]; at 100.0 µM 79% | [3]; at 100.0 µM 79% | [4]; at 33.0 µM 89% | [4]; [18] 80% | [4]; at 50.0 µM 81.2% | [4]; at 100.0 µM 92% | [5]; at 3.7 µM 72% | [5]; [17] 72% | [5]; at 11.0 µM 92% | [5]; at 33.0 µM 95% | [5]; [18] 94% | [5]; at 50.0 µM 87.2% | [5]; at 100.0 µM 96% | [6]; at 33.0 µM 82% | [6]; at 100.0 µM 91% | [7]; [18] 71% | [7]; at 50.0 µM 72.7% | [10]; [18] 72% | [10]; at 50.0 µM 80.3% | [10]; at 100.0 µM 84% | [11]; at 100.0 µM 78% | [12]; at 100.0 µM 83% | [13]; at 33.0 µM 82% | [13]; at 100.0 µM 85% | [14]; [18] 72% | [15]; at 33.0 µM 79% | [15]; at 100.0 µM 89%
inactive: [1]; at 1.2 µM 16% | [1]; at 3.7 µM 24% | [1]; at 11.0 µM 66% | [2]; at 1.2 µM 5% | [2]; at 3.7 µM 24% | [2]; at 11.0 µM 41% | [2]; at 33.0 µM 57% | [3]; at 1.2 µM -18% | [3]; at 3.7 µM 1% | [3]; at 11.0 µM 25% | [3]; at 33.0 µM 51% | [4]; at 1.2 µM -2% | [4]; at 3.7 µM 22% | [4]; [17] -4% | [4]; at 11.0 µM 60% | [5]; at 1.2 µM 17% | [6]; at 1.2 µM -2% | [6]; at 3.7 µM 11% | [6]; at 11.0 µM 49% | [7]; [17] 27% | [8]; at 1.2 µM -14% | [8]; at 3.7 µM -12% | [8]; at 11.0 µM -28% | [8]; at 33.0 µM 7% | [8]; at 100.0 µM 58% | [9]; [17] -6% | [9]; [18] 45% | [9]; at 50.0 µM 35.1% | [10]; at 1.2 µM -5% | [10]; at 3.7 µM -7% | [10]; [17] -49% | [10]; at 11.0 µM 2% | [10]; at 33.0 µM 57% | [11]; at 1.2 µM -50% | [11]; at 3.7 µM -45% | [11]; at 11.0 µM -4% | [11]; at 33.0 µM 39% | [12]; at 1.2 µM 17% | [12]; at 3.7 µM 32% | [12]; at 11.0 µM 42% | [12]; at 33.0 µM 66% | [13]; at 1.2 µM 26% | [13]; at 3.7 µM 36% | [13]; at 11.0 µM 58% | [14]; [17] -13% | [15]; at 1.2 µM 17% | [15]; at 3.7 µM 25% | [15]; at 11.0 µM 38%

CNc1ccc(Cc2c[nH]c3ccccc23)cc1
active: [4]; [18] 76% | [4]; at 50.0 µM 89% | [5]; [18] 86% | [9]; [18] 70% | [10]; [18] 89% | [14]; [18] 79% | [14]; at 50.0 µM 84.8%
inactive: [1]; at 1.2 µM -20% | [1]; at 3.7 µM -35% | [1]; at 11.0 µM -27% | [1]; at 33.0 µM 4% | [1]; at 100.0 µM 22% | [2]; at 1.2 µM -36% | [2]; at 3.7 µM -48% | [2]; at 11.0 µM -23% | [2]; at 33.0 µM 26% | [2]; at 100.0 µM 39% | [3]; at 1.2 µM -32% | [3]; at 3.7 µM -28% | [3]; at 11.0 µM -32% | [3]; at 33.0 µM 1% | [3]; at 100.0 µM 25% | [4]; at 1.2 µM -40% | [4]; at 3.7 µM -48% | [4]; [17] 42% | [4]; at 11.0 µM -41% | [4]; at 33.0 µM 14% | [4]; at 100.0 µM 26% | [5]; at 1.2 µM -28% | [5]; at 3.7 µM -15% | [5]; [17] 56% | [5]; at 11.0 µM -23% | [5]; at 33.0 µM -5% | [5]; at 50.0 µM 67.9% | [5]; at 100.0 µM 8% | [7]; [17] -13% | [7]; [18] 64% | [8]; at 1.2 µM -8% | [8]; at 3.7 µM -30% | [8]; at 11.0 µM -35% | [8]; at 33.0 µM -19% | [8]; at 100.0 µM -5% | [9]; [17] 27% | [10]; at 1.2 µM -8% | [10]; at 3.7 µM -1% | [10]; [17] 15% | [10]; at 11.0 µM 10% | [10]; at 33.0 µM 7% | [10]; at 100.0 µM 30% | [11]; at 1.2 µM -17% | [11]; at 3.7 µM -24% | [11]; at 11.0 µM -29% | [11]; at 33.0 µM -5% | [11]; at 100.0 µM 13% | [12]; at 1.2 µM -35% | [12]; at 3.7 µM -41% | [12]; at 11.0 µM -25% | [12]; at 33.0 µM 15% | [12]; at 100.0 µM 27% | [13]; at 1.2 µM -30% | [13]; at 3.7 µM -30% | [13]; at 11.0 µM -31% | [13]; at 33.0 µM 11% | [13]; at 100.0 µM 28% | [14]; [17] 35% | [15]; at 1.2 µM -54% | [15]; at 3.7 µM -64% | [15]; at 11.0 µM -51% | [15]; at 33.0 µM -8% | [15]; at 100.0 µM 20%

C/C(=N\NC(=S)NNC(=S)N(C)c1ccccc1)c1ccccn1
active: [1]; at 11.0 µM 97% | [1]; at 33.0 µM 98% | [1]; at 100.0 µM 83% | [16]; at 11.0 µM 97% | [16]; at 33.0 µM 98% | [16]; at 100.0 µM 86% | [2]; at 11.0 µM 92% | [2]; at 33.0 µM 98% | [2]; at 100.0 µM 81% | [4]; at 11.0 µM 97% | [4]; at 33.0 µM 97% | [4]; [18] 98% | [4]; at 50.0 µM 87% | [4]; at 100.0 µM 83% | [6]; at 3.7 µM 71% | [6]; at 11.0 µM 97% | [6]; at 33.0 µM 98% | [6]; at 100.0 µM 79% | [7]; [18] 98% | [7]; at 50.0 µM 88.5% | [8]; at 11.0 µM 97% | [8]; at 33.0 µM 98% | [8]; at 100.0 µM 79% | [9]; [18] 99% | [9]; at 50.0 µM 86.3% | [10]; [17] 82% | [10]; at 11.0 µM 97% | [10]; at 33.0 µM 97% | [10]; [18] 98% | [10]; at 50.0 µM 87.2% | [10]; at 100.0 µM 83% | [11]; at 11.0 µM 97% | [11]; at 33.0 µM 99% | [11]; at 100.0 µM 90% | [12]; at 11.0 µM 97% | [12]; at 33.0 µM 98% | [12]; at 100.0 µM 83% | [13]; at 11.0 µM 98% | [13]; at 33.0 µM 98% | [13]; at 100.0 µM 88% | [14]; [18] 99% | [14]; at 50.0 µM 84.5% | [15]; at 11.0 µM 98% | [15]; at 33.0 µM 98% | [15]; at 100.0 µM 83%
inactive: [1]; at 1.2 µM 9% | [1]; at 3.7 µM 40% | [16]; at 1.2 µM -4% | [16]; at 3.7 µM 46% | [2]; at 1.2 µM 11% | [2]; at 3.7 µM 5% | [4]; at 1.2 µM -9% | [4]; at 3.7 µM 37% | [4]; [17] -19% | [6]; at 1.2 µM -6% | [7]; [17] 0% | [8]; at 1.2 µM 17% | [8]; at 3.7 µM 13% | [9]; [17] 29% | [10]; at 1.2 µM -17% | [10]; at 3.7 µM 21% | [11]; at 1.2 µM 9% | [11]; at 3.7 µM 22% | [12]; at 1.2 µM 21% | [12]; at 3.7 µM 41% | [13]; at 1.2 µM 13% | [13]; at 3.7 µM 64% | [14]; [17] 27% | [15]; at 1.2 µM 16% | [15]; at 3.7 µM 31%

Source: PubChem BioAssay (NCI)
